Source: PubChem BioAssay (National Center for Advancing Translational Sciences (NCATS))
Rows were chosen to be rich in hits. Some 12% of all compounds tested hit in one or more screens of this group.
BAZ2B block = inhibitors of human BAZ2B bromodomain; Q9UIF8; AlphaScreen BAZ2B-H3K14Ac peptide displacement; Potency, µM (top dose mostly 114 µM), without a hit: at the highest dose activity change, negative = inhibition, hits mostly inhibitors; 360,000 compounds, 4.4% hits; further: on the % scale 0 is the no-effect control and ±100 the full control effect; nearly all actives have a fitted effect of over 60% in size
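AlphaScreen luminescence quantifies BAZ2B engagement of H3K14Ac peptide; the protein and biotinylated peptide are both at 50 nM final, buffer PBS pH 7.4 with 0.01% Tween-20, all steps at room temperature.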
Sfp inh = Sfp phosphopantetheinyl transferase inhibition | 310,000 compounds, 3.5% hits | Potency, µM, for the others: largest response in the series, negative = inhibition, hits mostly inhibitors | Biochemical Sfp PPTase activity, qHTS | Q9F4F7;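 further: the enzyme is Sfp with the accession as filed and its product quenches rhodamine fluorescence; 0% = enzyme reaction without inhibitor and -100% = no enzyme wells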
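Buffer: 50 mM Hepes-Na pH 7.6, 10 mM MgCl2, 0.01% Nonidet P-40, 0.01% BSA. Enzyme 15 nM, pre-exposed to compound 15 min; substrates then added and fluorescence change tracked over 30 min.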
JMJD2A Tudor = inhibitors of human JMJD2A Tudor domain | O75164 | AlphaScreen JMJD2A-Tudor / H3K4me3 peptide binding | Potency, µM (doses to about 114 µM), inactives show at the highest dose activity change, negative = inhibition, most hits filed as inhibitors | 390,000 compounds, 4.4% hits | AID 504339; further: on the % scale 0 is the no-effect control and ±100 the full control effect; nearly all actives have a fitted effect of over 50% in size
G9a block = inhibitors of human histone lysine methyltransferase G9a | Q96KQ7 | G9a H3K9 monomethylation, AlphaScreen, 2 h | Potency, µM (top dose mostly 102 µM), for the others: top-dose activity, negative = inhibition, usual class: inhibitors | 350,000 compounds, 8.8% hits; further: on the % scale 0 is the no-effect control and ±100 the full control effect; nearly all actives have a fitted effect of over 75% in size
Target sequence (Q96KQ7 913-1193 limits assumed): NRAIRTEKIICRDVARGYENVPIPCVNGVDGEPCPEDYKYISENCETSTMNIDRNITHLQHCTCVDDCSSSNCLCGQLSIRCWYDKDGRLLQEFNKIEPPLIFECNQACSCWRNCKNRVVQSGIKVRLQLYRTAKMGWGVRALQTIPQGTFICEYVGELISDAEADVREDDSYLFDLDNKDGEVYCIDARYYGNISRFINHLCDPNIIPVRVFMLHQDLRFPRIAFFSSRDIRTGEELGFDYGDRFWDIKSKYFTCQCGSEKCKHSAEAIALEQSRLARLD
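Readings reflect AlphaScreen signal from monomethyl-H3K9 antibody detection. HMT at 20 nM; substrate b-H3K9 500 nM; cofactor SAM 20 uM; 2 h RT reaction; compounds tested as titrations in qHTS with 15 min preincubation.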
HP1b chromo inh = HP1-beta chromodomain-methylated histone interaction inhibition; 390,000 compounds, 0.56% hits; AlphaScreen HP1-beta / biotin-H3K9me3 peptide binding; Potency, µM (doses to about 114 µM), without a hit: top-dose activity change, negative = inhibition, actives largely listed as inhibitors; P83916; further: nearly all actives have a fitted effect of over 70% in size
Target sequence (P83916 whole entry, looked up): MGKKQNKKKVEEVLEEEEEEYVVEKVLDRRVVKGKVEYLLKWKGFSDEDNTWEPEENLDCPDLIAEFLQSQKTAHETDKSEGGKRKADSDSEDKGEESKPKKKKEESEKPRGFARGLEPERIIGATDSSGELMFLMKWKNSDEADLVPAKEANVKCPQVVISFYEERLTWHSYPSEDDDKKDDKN
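Compound inhibition of the preformed complex between 50 nM HP1-beta and 50 nM biotinylated H3K9me3 peptide was read by AlphaScreen. Buffer was PBS pH 7.4 with 0.01% Tween-20. Incubations ran 30 min at room temperature, with 10 ug/mL donor/acceptor beads.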
L3MBTL1 block = blocks human L3MBTL1; Q9Y468; AlphaScreen L3MBTL1–H3K9me1 peptide binding; Potency, µM (highest dose often 57.1 µM), inactives show at the highest dose activity, negative = inhibition, actives largely listed as inhibitors; 230,000 compounds, 0.66% hits; AID 485360; further: on the % scale 0 is the no-effect control and ±100 the full control effect; nearly all actives have a fitted effect of over 60% in size
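L3MBTL1 (50 nM) pre-complexed 30 min with biotinylated H3(1-15)K9me1 peptide (75 nM), then compounds added for 30 min at room temperature; AlphaScreen streptavidin donor/nickel chelate acceptor beads (10 ug/mL final) read after 30 min dark incubation.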
* hit, by the source's call; ? = inconclusive; · = no result shown; [ ] = dose if it differs, or a comment. The call rests on the fitted dose curve; in most records, active means well fitted curve in the direction sought with a large enough effect; inconclusive means small, poorly fitted or top-dose-only effect, or another doubt; inactive means no such curve, though single readings can be large; an effect the other way counts as inactive or inconclusive. Potency means the concentration at half of the fitted maximal effect.

SMILES	BAZ2B block	Sfp inh	JMJD2A Tudor	G9a block	HP1b chromo inh	L3MBTL1 block
CCOc1ccc(CCNC(=O)CCS(=O)(=O)c2ccc(C)cc2)cc1OCC	-15.9%	4.8%	-4.3%	8.5%	4.0%	·
Cn1c(N)c(C(=O)CSc2nnc(-c3cccs3)n2C2CC2)c(=O)[nH]c1=O	4.1%	·	-11.0%	50.1µM*	18.7%	-6.9%
Cc1ccc(OCC(=O)N(Cc2ccc(N(C)C)cc2)C2CCS(=O)(=O)C2)cc1C (stereo unspecified)	44.7µM*	1.6%	?	·	?	-4.3%
COc1cc(NS(=O)(=O)c2cc3c(cc2C)N(C)CCO3)cc(OC)c1OC	-28.6%	·	-13.2%	-13.1%[59 µM]	9.5%	·
N#Cc1cccc(NC(=O)CNc2cc(S(=O)(=O)N3CCOCC3)ccc2N2CCCC2)c1	-32.5%	·	-31.8%	-1.8%[0.501 µM]	2.2%	-13.4%
Cc1nc(NCc2ccccc2)c2nc(-c3ccccc3)n(CCCN(C)C)c2n1	·	38.5%	·	·	·	·
CN(CC(=O)Nc1n[nH]c(=S)s1)S(=O)(=O)c1cccc2cccnc12	?	39.8µM*	3.55µM*	1.58µM*	?	·
C=CCN=Cc1sc2ccc(OCC)cc2c1O	-10.7%	?	·	44.7µM*	·	-8.0%
Clc1cc(Br)ccc1OCCCNCc1ccccc1	?	-22.1%	2.82µM*	7.08µM*	?	5.3%
O=S(=O)(Nc1cccc(C(F)(F)F)c1)c1ccc(-c2cnc(C3CC3)o2)cc1	-7.6%	·	-20.5%	-3.6%[59 µM]	24.2%	·
O=C(c1ccc(Cl)cc1[N+](=O)[O-])N(Cc1ccccc1)Cc1ccccc1	?	5.0%	·	79.4µM*	·	-6.0%
Cc1ccc(C(C)C)c(OCCNCc2ccccc2)c1	?	-19.1%	28.2µM*	·	27.2%	0.8%
O=c1cc(-c2ccccc2)nc2cc(-c3ccc(Br)cc3)[nH]n12	10.2%	-10.3%	-8.9%	?	15.3%	·
CC[C@H](C)[C@H](NC(=O)[C@H](CO)NC(=O)[C@H](CC(C)C)NC(=O)[C@H](CO)NC(=O)[C@@H]1CCCN1C(=O)[C@H](CC(N)=O)NC(=O)[C@@H](N)CC(=O)O)C(=O)N[C@@H](CC(=O)O)C(=O)N[C@@H](CC(C)C)C(=O)N[C@H](C(=O)N[C@@H](Cc1ccccc1)C(=O)N[C@@H](Cc1cnc[nH]1)C(=O)N[C@@H](CC(C)C)C(=O)N[C@@H](CC(C)C)C(=O)N[C@@H](CCCNC(=N)N)C(=O)N[C@H](C(=O)N[C@@H](CC(C)C)C(=O)N[C@@H](CC(C)C)C(=O)N[C@@H](CCC(=O)O)C(=O)N[C@@H](CC(C)C)C(=O)N[C@@H](C)C(=O)N[C@@H](CCCNC(=N)N)C(=O)N[C@H](C(=O)N[C@@H](CCC(N)=O)C(=O)N[C@@H](CO)C(=O)N[C@@H](CCC(N)=O)C(=O)N[C@@H](CCCNC(=N)N)C(=O)N[C@@H](CCC(=O)O)C(=O)N[C@@H](CCCNC(=N)N)C(=O)N[C@@H](C)C(=O)N[C@@H](CCC(=O)O)C(=O)N[C@@H](CCC(N)=O)C(=O)N[C@@H](CC(N)=O)C(=O)N[C@@H](CCCNC(=N)N)C(=O)N[C@H](C(=O)N[C@H](C(=O)N[C@@H](Cc1ccccc1)C(=O)N[C@@H](CC(=O)O)C(=O)N[C@@H](CO)C(=O)N[C@H](C(N)=O)C(C)C)[C@@H](C)CC)[C@@H](C)CC)[C@@H](C)O)[C@@H](C)O)[C@@H](C)O	·	-0.6%	·	·	·	·
CCN(C(=O)COC(=O)C1CCN(S(=O)(=O)c2ccc3c(c2)OCCO3)CC1)C1CCCCC1	4.2%	·	-13.1%	?	8.9%	3.9%
CCc1cc2c(cc3c(=O)n(CC(=O)N4CCCCC4)ncn32)s1	27.2%	·	-2.2%	21.8%[59 µM]	58.5%	·
CN1C(=O)C(c2nnc(Nc3cccc4ccccc34)s2)C2CC1(C)Oc1ccccc12 (stereo unspecified)	-13.3%	-8.6%	?	44.7µM*	-18.3%	-4.3%
O=C1Cc2cc(S(=O)(=O)N3CCN(c4ccc(Cl)cc4)CC3)ccc2N1	·	·	-34.0%[229 µM]	·	·	·
CC(C)(C)c1cc(/C=C(\C#N)C(N)=S)cc(C(C)(C)C)c1O	·	-22.5%	·	28.2µM*	·	·
O=C(O)c1ccc(N/N=C/C=C/c2ccc([N+](=O)[O-])o2)cc1	39.8µM*	?	44.7µM*	31.6µM*	?	·
Cc1ccc(S(=O)(=O)NNC(=O)C(=O)NNS(=O)(=O)c2ccc(C)cc2)cc1	-37.6%	27.7%	35.5µM*	18.6%	33.4%	1.2%
CCOC(=O)c1c(-c2ccccc2)csc1NC(=O)c1cc(-c2cccc(Cl)c2)on1	7.1%	·	-14.3%	8.91µM*	-21.3%	·
CN1C(c2ccccc2)=NO[C@]1(C)c1ccccc1	·	·	2.7%	·	38.9%	·
COc1ccccc1C(=O)NC(=S)Nc1ccc(N2CCOCC2)c(Cl)c1	-32.7%	31.6µM*	-35.6%	8.91µM*	-11.1%	·
O=C(CN1CCN(Cc2ccccc2)CC1)Nc1nc2ccccc2s1	-15.4%	3.6%	-20.7%	0.0%	22.4%	·
SMILES	BAZ2B block	Sfp inh	JMJD2A Tudor	G9a block	HP1b chromo inh	L3MBTL1 block
COc1ccc(-n2c(Cc3cccn3C)nnc2SCC(=O)NC2CCCCC2)cc1	-36.5%	-0.6%	-12.1%	?	-0.5%	-8.3%
COc1ccccc1-n1cc(-c2ccccc2)c2c(=S)nc[nH]c21	-34.4%	19.6%	-8.1%	6.7%[59 µM]	23.4%	·
CCOc1ccccc1NC(=O)Cn1nnc(C(=O)NCc2ccc3c(c2)OCO3)c1N	-32.7%	-0.5%	-26.0%	9.7%	5.3%[57 µM]	·
Cn1cnnc1SCC(=O)Nc1cccc(S(=O)(=O)N2CCOCC2)c1	5.9%	14.5%	6.3%	-6.6%	47.0%	·
CC(=O)Nc1ccc(N=Nc2c(C)[nH]n(C(N)=S)c2=O)cc1	-11.3%	39.8µM*	-27.1%	44.7µM*	8.3%	·
Cc1ccc(C2=NN=C(NC(=O)CSc3nc(C)cc(C)n3)SC2)cc1	-36.0%	39.8µM*	·	28.2µM*	·	-12.4%
Cc1ccc(S(=O)(=O)N(Cc2cc3ccccc3[nH]c2=O)c2cccc(C)c2)cc1	2.9%	10.5%	-8.1%[11.4 µM]	-6.7%	13.7%	3.2%
CC1CCCN(C(=O)C2CCN(Cc3ccc4c(c3)OCO4)CC2)C1 (stereo unspecified)	-32.4%	6.2%	2.24µM*	50.1µM*	-35.8%	·
CCOc1cc(CNc2ccc(O)cc2)cc(Cl)c1OCc1ccccc1	28.2µM*	·	44.7µM*	?	35.5µM*	·
CCc1ccc(CN2CCCC(C(=O)N3CCCCC3)C2)cc1 (stereo unspecified)	79.4µM*	-2.6%	44.7µM*	8.91µM*	-32.2%	2.8%
Cn1c(=O)[nH]c(=O)c2c1[nH]c(=S)n2Cc1ccc(Cl)cc1	22.4µM*	8.91µM*	3.16µM*	0.891µM*	14.1µM*	·
O=C(Nc1ccc(Cl)cc1Cl)c1cc(S(=O)(=O)N2CCC3(CC2)OCCO3)ccc1F	9.6%	·	-19.3%	-4.0%[59 µM]	36.5%	·
O=S(=O)(Cc1ccccc1)N=Nc1c(O)[nH]c2ccc(Br)cc12	-24.0%	-7.7%	22.4µM*	3.55µM*	?	-10.7%
Cc1cc(C)c2nc(NNC(=O)c3ccc(S(=O)(=O)N4CCCCC4)cc3)sc2c1	?	?	?	25.1µM*	9.1%	?
O=C(NN1C(=O)/C(=C/c2cccs2)SC1=S)c1cccnc1	-30.6%	-12.3%	-23.5%	50.1µM*	20.2%	-5.8%
O=C1NCC(c2ccccc2)C1C(=O)N/N=C\c1ccc(-c2cccc(Cl)c2Cl)o1 (stereo unspecified)	?	-28.9%	?	12.6µM*	-6.1%	·
COc1ccc(CNC(=O)Cn2nc3c(cc2=O)CCCC3)cc1	2.5%	·	6.1%	7.3%[59 µM]	19.7%[57 µM]	·
OCCN(CCCn1c(C(F)(F)F)nc2ccccc21)c1nc(CN2CCCCC2)cs1	-9.7%	-8.3%	-13.1%	-9.9%	39.7%	-8.3%
Cc1cc(C)cc(-n2c(C)cc(/C=N/NC(=O)CSc3ncccn3)c2C)c1	?	-25.1%	79.4µM*	79.4µM*	?	-12.1%
CCOc1cc(N2CCOCC2)c(OCC)cc1NC(=O)CSc1ncccn1	-26.8%	0.3%	-17.9%	39.8µM*	-24.6%	-5.9%
COc1ccc(S(N)(=O)=O)cc1C(=O)N(C)CC(=O)Nc1ccc(N2CCOCC2)cc1	-0.4%	13.1%	-15.9%	·	30.0%	·
Cc1nn(Cc2ccc(Cl)cc2)c(C)c1NC(=O)CCCn1nc([N+](=O)[O-])c(Cl)c1C	1.3%	5.4%	-19.9%	8.2%	4.9%	4.3%
COC(=O)[C@@]1(Cc2ccc(OC)cc2)[C@H]2c3cc(C(=O)N4CCCC4)n(CCc4c[nH]c5ccc(OC)cc45)c3C[C@H]2CN1C(=O)c1ccccc1	·	8.0%	·	·	·	·
